This is one part of the list. No count for the full screen is at hand.
Target: furin, P09958
Experiment: furin cleavage Z-score vs untreated control; higher = more cleavage, active = 3.5 or more, inactive = 1 or less, 8 variable residues between constant flanks
Method in brief: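 Reactions of 0.01 ml ran for 7.5, 15 or 30 min in 50 mM HEPES pH 7.5 with CaCl2 and NaCl, at 1:10 enzyme:substrate. In them, purified furin acted on bead-held 8-mer peptides fused to a cDNA oligonucleotide. The cleavage Z-score was obtained by lowess-adjusting log sequencing counts of released DNA against furin-free reactions and scaling by median absolute deviation.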

Chain of furin, P09958 (P09958 whole entry): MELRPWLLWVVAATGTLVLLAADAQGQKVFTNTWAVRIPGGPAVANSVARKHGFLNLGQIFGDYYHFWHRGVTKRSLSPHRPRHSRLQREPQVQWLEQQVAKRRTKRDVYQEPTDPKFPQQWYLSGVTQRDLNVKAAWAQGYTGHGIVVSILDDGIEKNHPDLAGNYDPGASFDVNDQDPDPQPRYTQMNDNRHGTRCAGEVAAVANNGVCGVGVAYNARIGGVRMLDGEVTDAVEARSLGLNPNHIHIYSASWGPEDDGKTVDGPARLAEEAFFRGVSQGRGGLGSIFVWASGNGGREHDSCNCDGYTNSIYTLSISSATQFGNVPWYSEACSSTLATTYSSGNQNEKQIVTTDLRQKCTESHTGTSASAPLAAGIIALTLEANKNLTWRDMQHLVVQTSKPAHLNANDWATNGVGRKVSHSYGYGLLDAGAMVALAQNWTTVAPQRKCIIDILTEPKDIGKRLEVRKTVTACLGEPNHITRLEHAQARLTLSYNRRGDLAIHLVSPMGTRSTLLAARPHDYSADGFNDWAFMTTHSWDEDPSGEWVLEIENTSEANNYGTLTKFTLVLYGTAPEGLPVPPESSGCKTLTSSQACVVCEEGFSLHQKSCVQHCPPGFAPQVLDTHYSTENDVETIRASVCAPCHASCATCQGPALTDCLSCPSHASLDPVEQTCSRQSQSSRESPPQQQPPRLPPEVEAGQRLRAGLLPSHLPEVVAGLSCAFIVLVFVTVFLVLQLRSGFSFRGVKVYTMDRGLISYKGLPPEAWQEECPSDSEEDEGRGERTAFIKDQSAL

Sequence | furin cleavage Z-score (7.5 min) | furin cleavage Z-score (15 min) | furin cleavage Z-score (30 min)
CAIVVTSTWVAGNASASA [HC2144] | 0.282 (inactive) | -0.196 (inactive) | 0.858 (inactive)
CASGSKKKRKAGNASASA [FS-1278] | -1.57 (inactive) | 0.447 (inactive) | 0.492 (inactive)
CALLVRKKRKAGNASASA [FS-824] | 9.19 (active) | 10.5 (active) | 8.06 (active)
CAIFWRKKRKAGNASASA [FS-337] | 4.37 (active) | 3.52 (active) | 5.53 (active)
CAHLVRKKRKAGNASASA [FS-1339] | 10.2 (active) | 11.5 (active) | 10.3 (active)
CAATCTANHDAGNASASA [HC1267] | -0.592 (inactive) | 0.126 (inactive) | 0.634 (inactive)
CAAVMGSSYGAGNASASA [HC1463] | -0.652 (inactive) | 0.469 (inactive) | -0.776 (inactive)
CALVFFCFAWAGNASASA [HC545] | -0.625 (inactive) | -0.493 (inactive) | -2.31 (inactive)
CAKYNRGRRKAGNASASA [FS-1598] | -1.68 (inactive) | 1.26 | 2.34
CAATVCARAQAGNASASA [HC956] | -0.452 (inactive) | 0.685 (inactive) | -0.234 (inactive)
CAAKRRTRRQAGNASASA [FS-1443] | 9.31 (active) | 8.38 (active) | 7.06 (active)
CARNTNRRPQAGNASASA [HC167] | 0.367 (inactive) | 0.97 (inactive) | -0.345 (inactive)
CAKNEVFCVQAGNASASA [HC1441] | -0.977 (inactive) | -0.752 (inactive) | -0.637 (inactive)
CAAKRRFRRQAGNASASA [FS-521] | 11.3 (active) | 11.5 (active) | 9.92 (active)
CAKSNRFRRQAGNASASA [FS-453] | 9.35 (active) | 7.39 (active) | 5.76 (active)
CAKNNRGRRQAGNASASA [FS-1018] | 8.48 (active) | 8.87 (active) | 9.25 (active)
CAERTTPCSGAGNASASA [HC1973] | -0.657 (inactive) | 0.759 (inactive) | 0.0382 (inactive)
CAVVCCFMSYAGNASASA [HC106] | 0.2 (inactive) | -0.139 (inactive) | -1.5 (inactive)
CAMEEWSQHLAGNASASA [HC7] | -0.124 (inactive) | 0.451 (inactive) | 0.398 (inactive)
CAKARRFVEQAGNASASA [FS-2121] | -0.772 (inactive) | 0.447 (inactive) | -0.0659 (inactive)
CAGMLRQRRPAGNASASA [FS-1001] | -1.01 (inactive) | -1.53 (inactive) | -1.03 (inactive)
CAGKRRFRRQAGNASASA [FS-783] | 8.34 (active) | 7.16 (active) | 6.56 (active)
CAFAERSGRGAGNASASA [FS-1322] | -0.454 (inactive) | 0.465 (inactive) | 0.178 (inactive)
CAGTTRQRRSAGNASASA [FS-1458] | 9.35 (active) | 9.67 (active) | 7.94 (active)
CAGRHCVRRSAGNASASA [FS-163] | 3.46 | 4.86 (active) | 4.64 (active)
CAFAERQRRSAGNASASA [FS-1588] | 11.1 (active) | 11 (active) | 10.4 (active)
CAGHGRQERSAGNASASA [FS-530] | 1.31 | 3.84 (active) | 3.39
CAGSSGGPLLAGNASASA [HC742] | -1.42 (inactive) | -0.944 (inactive) | -0.396 (inactive)
